Each structure is given as a SMILES string. About 30 (0.1%) of roughly 23,000 compounds showed an effect of 50% or more. This excerpt belongs to a sample that is enriched for strong results. Potency and affinity values are given separately.

For 14 compounds, Inhibition results are on record in ChEMBL document CHEMBL4296182, “CO-ADD screening of NIH NCI Diversity Set V”.

In this experiment the test system is Pseudomonas aeruginosa. As to conditions: Concentration 20 uM; ASSAY_TEST Inhibition of Bacterial Growth; detection method Absorption (OD600); MEDIA CAMHB; plate type 384well; NBS; CORNING #3640; time 18 hr.
For the compound `OCc1ncccc1O`, the Inhibition amounted to 3.5%.
For `Oc1ccnc2c(Cl)cccc12`, the Inhibition was -8.65%.
With `Oc1ccc2ccccc2c1/N=N/c1ccc(F)cc1`, the Inhibition was 0.71%.
Regarding `O=[N+]([O-])c1cccc(/C=C/c2ccccn2)c1`, the Inhibition turned out to be 19.15%.
Consider `CSc1nc(S)c2[nH]c(S)nc2n1`, for which the Inhibition was found to be 6.05%.
As to `Cc1ccc(/N=N/c2ccc(N)cc2C)c(S(N)(=O)=O)c1`, the Inhibition is reported as -1.43%.
For the compound `COc1ccc(/C(C#N)=C/c2cccnc2)cc1`, the Inhibition amounted to 11.13%.
As for `C=CCC(CC)C(=O)NC(=O)N1CCCc2ccccc21` (centres undefined), the Inhibition was -1.54%.
Take `C=C1S/C(=N\c2c(C)cccc2Cl)N(C(=O)c2sc3ccccc3c2Cl)C12CCCCC2`: the Inhibition is recorded as -6.03%.
For `COC1OC(CO)C(N=C(C)C)C1O` (centres undefined), the Inhibition is recorded as -2.66%.
Turning to `c1ccc(Nc2cccc3c(Nc4ccccc4)cccc23)cc1`, the Inhibition is recorded as 21.7%.
As to `O=C(Nc1cccnc1)c1cccc([N+](=O)[O-])c1`, the Inhibition amounted to 8.42%.
With `COC1OC(O)C(NC(=O)C(F)(F)F)CC1O` (centres undefined), the Inhibition worked out at 6.88%.
In the case of `O=C1CSCc2nc3ccccc3n21` it was 23.81%.
